From PubChem
Pf apPOL inh: Pf-apPOL inhibitors, biochemical, fluorescence; actives 0.25% (n = 210,000); Plasmodium falciparum apicoplast DNA polymerase (apPOL); Recombinant Pf-apPOL, molecular beacon fluorescence, 1.5 h; inhibition, % at 10 µM; AID 1794808, 2022
mHTT-CaM PPI inh: mutant huntingtin-calmodulin interaction inhibitors – biochemical, AlphaScreen, primary screen. P42858. actives 3.6% (n = 190,000). AlphaScreen His-mHTT/GST-CaM binding, luminescence. AID 1671202, 2021. inhibition, % at 15 µM;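 also: 0% = both proteins with DMSO and 100% = one protein alone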
* marks the source's active call; other numbers are inactive results; x = no result given; + = active, no number. Only some compounds are listed: those with a hit (about 3.5% of all), similar ones and a draw of the others. Rule as the data show it: active = inhibition above about 50%; inactive = the rest.

SMILES	Pf apPOL inh	mHTT-CaM PPI inh
CCC(CC)C(=O)N1CCC2(CC1)CN(C)CC2c1nc(-c2ccncc2)n[nH]1 (stereo not given)	5.8	7.1
O=C1OC(c2ccc(Cl)cc2)=C/C1=C\c1ccccc1	-18.6	7.0
COc1ccc(NC(=O)c2ccc(N(Cc3ccc(Cl)cc3)S(C)(=O)=O)cc2)cc1OC	-1.9	38.2
O=C(Nc1nnc(-c2ccco2)o1)c1cnccn1	-7.1	-9.4
CC(=O)NC1C(O)OC(CO)C(O)C1O (stereo not given)	-15.7	x
COc1ccc(OC)c(CN2C(=O)c3ccccc3C2C(=O)NC2CCCCCCC2)c1 (stereo not given)	-16.6	21.0
O=[N+]([O-])c1ccc(-c2csc(N3CCCC3)n2)cc1	-2.2	-1.6
COc1cccc(CNC(=O)c2c[nH]n3c(=O)c(Cc4ccccc4F)c(C)nc23)c1	-15.0	72.0*
O=C(Nc1c2c(nn1-c1ccc(F)cc1)CSC2)c1ccc(Br)o1	-11.1	58.0*
Cc1ccc(CNC(=O)C2CCN(c3ccc(N4CCCCC4)nn3)CC2)cc1	-5.8	-8.6
C=CC(C)(C)OCC(O)CN1CCN(CC)CC1 (stereo not given)	-3.0	2.6
COc1ccc(-c2cc3nc4c(c(=O)n3[nH]2)CN(C(=O)c2n[nH]c3ccccc23)CC4)cc1	16.6	28.4
Cc1nnc(N2C(=O)C(O)=C(C(=O)c3cccs3)C2c2ccccc2F)s1 (stereo not given)	-7.9	31.4
OCCNCC(O)Cn1c2ccccc2c2ccccc21 (stereo not given)	-4.5	1.9
Nc1ccc(S(=O)(=O)Nc2cccc3cccnc23)cc1	-2.0	57.0*
O=C(Nc1ccc(Cl)cc1)Nc1nc(C(=O)NCc2ccccn2)cs1	-4.3	3.9
Cc1noc(C)c1CC(=O)N1CCCC2(C1)Nc1ccccc1NC2=NC(C)(C)C (stereo not given)	-2.0	33.8
O=C(Cc1csc(NC(=O)c2ccc3c(c2)OCO3)n1)NCCc1c[nH]c2ccccc12	-6.2	56.0*
O=C(C=Cc1ccccc1)NCCC(O)c1cccc2ccccc12 (stereo not given)	-10.6	5.3
N#Cc1ccc(Oc2ccc(N)cc2)cc1	-4.2	0.3
CC(=O)N1CCc2sc(C(=O)NCc3cccc(Cl)c3)cc2C1	-3.7	4.7
COc1cccc(CN=Cc2[nH]c3ccc(Br)c(Cl)c3c2O)c1OC	-3.2	14.0
CCCN1CCC(=O)N([C@H](CSc2ccc(C)cc2)c2ccccc2)CC1	-2.3	6.5
O=C(Nc1ccc(F)cc1)C1CC(=O)N(CCc2c[nH]c3ccc(Cl)cc23)C1 (stereo not given)	-11.4	55.1*
Clc1cc2c(cc1/C=N/Nc1nc3ccccc3[nH]1)OCO2	x	+
SMILES	Pf apPOL inh	mHTT-CaM PPI inh
Cc1cccc(NCN2C(=O)S/C(=C\c3ccc(F)cc3)C2=O)c1	-0.7	55.0*
COc1ccccc1Oc1coc2cc(OC(=O)C(C)C)ccc2c1=O	-2.0	99.7*
COc1cccc(CCNC2CC(=O)N(c3ccc(NC(C)=O)cc3)C2=O)c1 (stereo not given)	-5.8	4.4
Cc1cc(N2CCN(C(=O)c3cccs3)CC2)c(F)cc1[N+](=O)[O-]	3.1	5.1
CSc1ccc(C=Nc2c(-c3ccco3)nc3ccccn23)cc1	-8.8	80.0*
CCOc1ccc(CN2CCc3nc(Nc4ccccc4)ncc3C2)cc1	8.8	5.9
CC1CCN(C(=O)CSc2cn(Cc3ccc(Cl)cc3)c3ccccc23)CC1	-3.6	91.0*
COc1cc(C2C3=C(CCCC3=O)NC3=C2C(=O)c2ccccc23)ccc1O (stereo not given)	-16.5	22.0
CN(C)S(=O)(=O)Oc1cc2sc(=O)oc2cc1Cl	-4.9	19.0
COc1ccc(N2COc3ccc(Cl)cc3C2)cc1	1.5	73.0*
Cc1cc(-c2nnc(NC(=O)C(C)(C)Oc3ccc(Cl)cc3)o2)c(C)o1	-135.5	98.4*
CCN(CC)S(=O)(=O)c1ccc2[nH]cc(C(=O)NCCCN3CCCC3=O)c(=O)c2c1	-23.8	51.0*
COc1ccccc1C1CC(c2ccc(C)cc2)=NN1C(=O)CN1CCOCC1 (stereo not given)	-4.6	49.7
CCCc1cc(=O)[nH]c(SCC(=O)Nc2ccc(Cl)cc2Cl)n1	-1.6	-0.4
COc1ccc(OC)c(C2CC(=O)Nc3n[nH]c(-c4ccccc4)c32)c1 (stereo not given)	2.3	93.6*
Cc1cc2c(c(=O)[nH]1)C(=O)O/C2=C\c1ccc(C)o1	-2.9	69.4*
CC(C)Cc1ccc(S(=O)(=O)n2cc([N+](=O)[O-])cn2)cc1	-3.3	100.0*
COC1N(c2ccccc2)N=C(c2ccccc2)N1c1ccccc1 (stereo not given)	x	12.7
O=C(CC1(O)C(=O)N(CCc2ccccc2)c2ccccc21)c1cccs1 (stereo not given)	-9.9	7.7
CCOc1ccccc1CNC(=O)CCc1cn(Cc2ccccc2)c2ccccc12	-12.8	19.0
O=c1c(=O)n(-c2ccc3c(c2)OCCO3)ccn1Cc1cccc(Cl)c1	4.5	-3.4
